# Measurements reported in PubChem BioAssay (EPA / NIEHS).
# Results filed as inconclusive are left out. The source made the active and inactive calls. The calls were made as follows: active = hit-call score of the fitted dose curve at least 0.9, where 1 is the maximum; inconclusive = response in the unintended direction; inactive = score below 0.9.
# Molecular target: Retinoic acid receptor alpha (Homo sapiens) (UniProt P10276)
# Test: ATG_RARa_TRANS: Attagene TRANS-FACTORIAL HepG2 Assay for human Retinoic Acid Receptor alpha (RARa) (AID 2283005);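 as to AC50: potency for increased reporter signal meaning RARa activation over DMSO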
# Method: ATG_TRANS is a cell-based, multiplexed-readout assay that uses HepG2, a human liver cell line, with measurements taken at 24 hours after chemical dosing in a 24-well plate.ATG_RARa_TRANS is one of 30 assay component(s) measured or calculated from the ATG_TRANS assay. It is designed to make measurements of mRNA induction, a form of inducible reporter, as detected with fluorescence intensity signals by Reverse transcription polymerase chain reaction (RT-PCR) and Capillary electrophoresis technology.Data from the assay component ATG_RARa_TRANS was analyzed into 1 assay endpoint. This assay endpoint, ATG_RARa_TRANS, was analyzed in the positive analysis fitting direction relative to DMSO as the negative control and baseline of activity. Using a type of inducible reporter, measures of mRNA for gain-of-signal activity can be used to understand the reporter gene at the transcription factor-level as they relate to the gene RARA. Furthermore, this assay endpoint can be referred to as a primary readout, because this assay has produced multiple assay endpoints where this one serves a reporter gene function. To generalize the intended target to other relatable targets, this assay endpoint is annotated to the nuclear receptor intended target family, where the subfamily is non-steroidal.
# Human liver HepG2 cells are transiently transfected with multiple reporter transcription units (MRTUs) in 6-well plates using FuGene 6 reagent (Roche; 3 ml FuGene/1 mg DNA). The MRTU constructs are regulated by a cis-regulating element (promoter). […] A major difference between the CIS and TRANS system is that in CIS activities of endogenous TFs are measured, whereas the TRANS assay evaluates changes in activities of exogenous, chimeric NR-Gal4 proteins. […] At the end of 24 hour incubation, total RNA was isolated using TriZol reagent (Invitrogen). The isolated RNA is then reverse-transcribed using oligo(dT) primer and Mo-MLV reverse transcriptase (Invitrogen) with DNAse I (Ambion) treatment for 30 min. The one-tenth of the produced cDNA was amplified by PCR using Taq DNA polymerase (Invitrogen) and two reporter sequence-specific primers. The PCR products were fluorescently labeled by primer extension with 6-arboxyfluorescein (6-FAM) 5'-labeled reporter sequence-specific primer (2 min at 95 C, 20 s at 68 C and 10 min at 72 C) and these products were digested with 5U of HpaI (New England Biolabs) for 2h at 37 C. The fragments were purified using Qiaquick PCR columns (Qiagen), analyzed on an ABI 3130xL genetic analyzer (Applied Biosystems) with peak positions identified by using a set of X-rhodamine (ROX)-labeled MapMarker1000 molecular weight standards (BioVentures). The raw capillary electrophoresis data was processed using Attagraph software (Attagene).
# Chain of Retinoic acid receptor alpha (Homo sapiens) (P10276 whole entry, looked up): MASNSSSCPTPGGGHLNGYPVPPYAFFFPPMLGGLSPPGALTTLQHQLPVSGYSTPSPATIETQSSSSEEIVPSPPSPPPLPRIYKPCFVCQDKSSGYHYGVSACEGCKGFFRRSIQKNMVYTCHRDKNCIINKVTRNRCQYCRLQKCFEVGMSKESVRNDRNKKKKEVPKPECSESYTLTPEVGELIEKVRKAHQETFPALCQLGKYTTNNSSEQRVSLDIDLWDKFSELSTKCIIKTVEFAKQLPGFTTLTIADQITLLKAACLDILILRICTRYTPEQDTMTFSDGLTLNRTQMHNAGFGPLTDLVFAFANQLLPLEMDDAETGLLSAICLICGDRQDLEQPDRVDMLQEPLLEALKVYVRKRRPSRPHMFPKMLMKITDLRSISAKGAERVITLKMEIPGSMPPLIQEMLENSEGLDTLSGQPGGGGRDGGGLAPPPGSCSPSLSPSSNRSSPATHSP
Compound,outcome,AC50
CC1=CC[C@H]2C[C@@H]1C2(C)C,inactive,–
CN(C)CCCN(C)C,inactive,–
C=C(C)[C@H]1CC=C(C)CC1,inactive,–
OC1CCCC1,inactive,–
CCOC(=O)CC(C(C)=O)C(C)=O,inactive,–
NC(=O)C1CO1 (stereo not given),inactive,–
CC(=O)OC(C)C,inactive,–
C#CC1(O)CC[C@H]2[C@@H]3CCC4=CCCC[C@@H]4[C@H]3CC[C@@]21C (stereo not given in full),inactive,–
CC(=O)OCc1ccco1,inactive,–
NCCCN1CCN(CCCN)CC1,inactive,–
C=C[Si](C)(C)O[Si](C)(C)C=C,inactive,–
Cc1cc(C)c(C(=O)O)c(C)c1,inactive,–
CC(C)c1ccc(C#N)cc1,inactive,–
Nc1ncn([C@@H]2O[C@H](CO)[C@@H](O)[C@H]2O)c(=O)n1,inactive,–
O=C(Nc1ccccc1)c1ccccc1O,inactive,–
Cc1ccc2oc(=O)ccc2c1,inactive,–
CCCNC(=O)NS(=O)(=O)c1ccc(Cl)cc1,inactive,–
O=P(O)(O)Oc1ccccc1,inactive,–
CC(C)CC(O)Cc1ccccc1 (stereo not given),inactive,–
CCCCCC/C=C\CCCCCCCC(=O)O,inactive,–

Compound,outcome,AC50
CCCCCCOc1cc(C)c(O)c(C)c1C,inactive,–
C=C(C)CCO,inactive,–
O=C1C(N(CO)C(=O)NCO)N(CO)C(=O)N1CO (stereo not given),inactive,–
c1cc(C(c2ccc(OCC3CO3)cc2)C(c2ccc(OCC3CO3)cc2)c2ccc(OCC3CO3)cc2)ccc1OCC1CO1 (stereo not given),inactive,–
CCCCCCCCCCCCCCCC[n+]1ccccc1,inactive,–
Cc1c(C)c([N+](=O)[O-])c(C(C)(C)C)c([N+](=O)[O-])c1C,inactive,–
O=c1c2ccccc2nnn1CCl,inactive,–
CC(=O)c1ccc[nH]1,inactive,–
O=c1c2ccccc2oc2ccccc12,inactive,–
O=C1c2cccc(O)c2C(=O)c2c(O)cc(CO)cc21,inactive,–
C=C1C2CCC(C2)C1(C)C (stereo not given),inactive,–
O=C1CCCC1,inactive,–
Clc1nc2ccccc2s1,inactive,–
c1ccc(-c2ccccn2)nc1,inactive,–
CCCC(C)CCC(C)=O (stereo not given),inactive,–
O=c1cc(-c2ccccc2)oc2ccccc12,inactive,–
C(=CC=Nc1ccccc1)C=CNc1ccccc1,inactive,–
CNC(=S)N(C)C,inactive,–
Cn1c([N+](=O)[O-])cnc1COC(N)=O,inactive,–
c1ccc2c(c1)ccc1ncccc12,–,13.4 µM (active)
